Bioassay records: PubChem BioAssay, several laboratories
AHR act: human AHR activation. activation, % at 5 µM. P35869. AHR-responsive luciferase reporter cells, luminescence. 320,000 tested, 2.5% active; in the data active means activation above about 47%
Target sequence (P35869 whole entry, looked up): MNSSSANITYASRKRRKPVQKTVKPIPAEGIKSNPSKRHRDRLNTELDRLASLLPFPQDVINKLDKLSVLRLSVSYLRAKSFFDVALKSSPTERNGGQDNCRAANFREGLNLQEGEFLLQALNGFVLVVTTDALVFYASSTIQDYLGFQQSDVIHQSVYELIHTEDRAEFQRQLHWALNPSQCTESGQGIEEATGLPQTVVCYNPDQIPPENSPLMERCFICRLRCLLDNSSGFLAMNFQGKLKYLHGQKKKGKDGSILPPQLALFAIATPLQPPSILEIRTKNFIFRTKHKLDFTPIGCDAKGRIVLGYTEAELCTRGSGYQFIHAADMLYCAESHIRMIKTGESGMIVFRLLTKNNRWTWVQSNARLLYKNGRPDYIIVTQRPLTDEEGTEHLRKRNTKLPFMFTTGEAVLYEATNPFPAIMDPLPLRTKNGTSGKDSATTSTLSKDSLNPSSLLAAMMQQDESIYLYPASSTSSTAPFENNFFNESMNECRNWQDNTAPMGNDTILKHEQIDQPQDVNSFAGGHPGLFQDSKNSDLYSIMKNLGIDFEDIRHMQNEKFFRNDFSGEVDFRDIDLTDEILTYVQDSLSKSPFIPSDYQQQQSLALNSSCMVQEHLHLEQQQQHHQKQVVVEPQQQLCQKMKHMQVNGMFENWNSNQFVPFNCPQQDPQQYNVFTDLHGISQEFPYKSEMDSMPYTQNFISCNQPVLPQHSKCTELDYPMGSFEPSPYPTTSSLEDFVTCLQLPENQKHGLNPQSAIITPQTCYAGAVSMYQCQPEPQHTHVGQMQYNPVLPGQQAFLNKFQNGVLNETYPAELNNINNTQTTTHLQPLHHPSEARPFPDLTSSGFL
HSF1 activator: increases HSF-1 driven luciferase reporter signal; NIH3T3-HGL HSF-1 luciferase reporter, MG132, 8 h; 100% = twice DMSO control signal; activation, % at 9 µM; 300,000 tested, 1.7% active; AID 504408;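 active means mean replicate activation of at least 50% with a set share of replicates each reaching 50%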
HSF1 inh: HSF1 inhibition. activity change, negative = inhibition, % at 7.5 µM (by protocol). 300,000 tested, 0.77% active. NIH3T3-HGL HSE-luciferase, MG132-induced, luminescence 8 h; stronger effect = lower value;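 active means more than half of replicate wells show activity change below -50%, luminescence cut by over half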;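 further: luciferase reports HSF-1 transcriptional activity via heat shock element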
DAX1 inh: NR0B1 (DAX1) inhibition; HEK293 Gal4-DAX1 luciferase reporter, luminescence; 340,000 tested, 0.99% active; AID 504766; inhibition, % at 6.75 µM;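 active means inhibition above the mean over all tested compounds plus 3 SD, cut at about 4.2% in these data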;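 further: inhibition shows as a rise in luminescence from relieved DAX1 repression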
FXN GAA850 act: frataxin GAA850 promoter activation | HEK293 lucGAA850 FXN promoter luciferase reporter, 24 h; percent of 10 µM SAHA response | activation, % at 6 µM | 360,000 tested, 0.56% active | AID 540364;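 active means activation above the average of all compounds screened plus 3 SD, cutoff fixed separately per campaign, cut at about 7.5% in these data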
A number is an active result; . = inactive; / = no result shown. This is a sample that favours compounds with a hit; in the whole collection about 5.4% have one here.

SMILES	AHR act	HSF1 activator	HSF1 inh	DAX1 inh	FXN GAA850 act
O=C(COC(=O)COc1ccccc1)NC1CCCC1	.	/	/	.	.
Cc1nc2nc(NC(=O)c3ccco3)[nH]n2c(=O)c1C	.	.	.	.	.
Cc1ccnc(N/N=C/c2ccccc2)n1	.	.	.	.	.
O=C(NCC(=O)N1CCN(c2ccccc2O)CC1)c1ccc(Br)o1	.	.	-52	.	.
COc1ccc(-c2cc(C(F)(F)F)c3c(N)c(C(=O)NCCSC)sc3n2)cc1	62	.	.	.	.
Brc1ccc2c(c1)C(c1cccs1)=NNC(c1cccnc1)=N2	92	.	.	.	.
N=c1scc(-c2ccccc2)n1/N=C/c1ccco1	.	.	.	.	/
Cc1cc(-c2n[nH]c(=S)n2/N=C/C=C/c2ccccc2)n[nH]1	.	57	.	.	.
CSc1cccc(NC(=O)CC(C)n2ccnc2)c1 (centres undefined)	58.2	.	.	.	.
Cc1cccc(C)c1NC(=O)CN1C(=O)NC(C)(CCc2ccccc2)C1=O (centres undefined)	.	.	-90.6	.	.
O=S(=O)(c1cc(F)ccc1F)N1CCN(C2CCCCC2)CC1	.	.	.	.	.
C/C(=N\NC(=O)c1c[nH]c2ccccc12)c1ccc2c(c1)OCO2	93	.	.	.	.
Cc1ccc(NCC(=O)N=Nc2c(O)[nH]c3ccc([N+](=O)[O-])cc23)cc1	125	/	/	/	/
COc1ccc(C(C)C)cc1S(=O)(=O)n1ccnc1C	.	.	.	.	.
Cc1ccccc1Nc1nnc(SCC(=O)Nc2ccccc2[N+](=O)[O-])s1	.	.	.	.	.
O=C(Cn1ncc2c3ccccc3n(Cc3ccccc3)c2c1=O)N1CCN(c2ccccn2)CC1	.	.	.	.	18.8
COc1cc2c(cc1OC)CN(CC(=O)Nc1ccc(F)cc1)C(C(=O)O)C2 (centres undefined)	.	.	.	.	.
CN(C)S(=O)(=O)c1ccc(C(=O)NCc2nnc(SCC(=O)c3ccccc3)o2)cc1	.	.	.	.	.
O=C(Nc1ccc(-c2cnco2)cc1)c1ccc(F)cc1F	.	.	.	.	.
O=C1c2ccccc2[C@@H]2C[C@@H](O)[C@H](Nc3cccc(Cl)n3)CCN12	/	/	/	.	.
O=C(NCc1ccccc1)c1cc(C2COCCN2C(=O)c2ccc(Cl)cc2)on1 (centres undefined)	/	/	/	/	.
CCC(C)(C(=O)NC1CCCC1)N(C(=O)CNC(=O)c1ccccc1)c1c(C)n(C)n(-c2ccccc2)c1=O (centres undefined)	.	.	.	.	.
COc1c2ccoc2cc2oc(=O)ccc12	.	/	/	.	.
CCn1cc(Br)c(C(=O)Nc2sc3c(c2C(N)=O)CCCC3)n1	57	.	.	.	.
N#C/C(=C\c1ccc(OCc2ccc(C(=O)O)cc2)cc1)C(=O)N1CCOCC1	.	.	-51	.	.
SMILES	AHR act	HSF1 activator	HSF1 inh	DAX1 inh	FXN GAA850 act
Cc1nc(COc2ccc(C(=O)NCc3ccccc3CN3CCCCC3)cc2)cs1	.	/	/	.	.
NC(c1csc(Nc2cnccn2)n1)c1ccccc1Cl (centres undefined)	/	/	/	/	.
N#CCCN(CCC#N)C(=O)C1c2ccccc2Oc2ccccc21	.	.	.	.	.
O=C(Nc1nccs1)c1ccc2c(=O)n3c(nc2c1)CCCCC3	76	.	.	.	.
COc1ccccc1NC(=O)C1=C(C)NC2=C(C(=O)CC(c3ccc(OC)c(OC)c3)C2)C1c1coc2ccccc2c1=O (centres undefined)	.	66.8	.	.	.
CC1(C(=O)NS(=O)(=O)c2ccccc2C(F)(F)F)CCN1C(=O)CC1CCCC1 (centres undefined)	/	/	/	/	.
Cc1cc(C(=O)COC(=O)c2ccc[nH]c2=O)c(C)n1-c1ccccc1F	.	.	-51.3	.	.
Cc1ccc(-c2[nH]ncc2C(=O)c2ccc(Br)cc2)c(O)c1	.	71	.	.	.
Cc1ccc(S(=O)(=O)N2c3ccccc3NC(=O)C2CC(=O)Nc2ccccc2)cc1 (centres undefined)	64	.	.	.	.
CCCC(=O)n1nc(-c2cccnc2)nc1NCc1cccs1	/	.	.	.	.
COc1ccc(/C=c2\s/c(=C\C(=O)C(C)(C)C)[nH]c2=O)cc1O	.	64	.	.	.
Cc1c(C(=O)OCC(=O)NCc2ccc3c(c2)OCO3)cccc1[N+](=O)[O-]	.	59.5	.	.	.
COc1cccc(C(=O)NC(=S)Nc2ccccc2N2CCCCC2)c1	73.1	.	.	.	.
